Measured values taken from PubChem BioAssay (Tox21).
Results filed as inconclusive are left out. The source made the active and inactive calls. Unless noted, calls follow the shape of the dose curve; as a rule, active = well fitted curve in the direction sought with a large enough effect in the repeat runs; inconclusive = weak or mixed curves; inactive = no such curve, though single readings can be large; an effect the other way counts as inactive or inconclusive.

Assays:
[1] = qHTS assay to identify small molecule antagonists of the estrogen related receptor (ERR) signaling pathway from Tox21 library - cell viability counter screen (AID 1224834); also: nearly all actives have a fitted effect of over 30% in size; also: potency is read from the fitted curve at half-maximal effect
Method in brief: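 CellTiter-Fluor fluorescence measured; ERR cells; 17.5 h compound incubation at 37 C; 30 min reagent step.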

[2] = target: Luciferin 4-monooxygenase (Photinus pyralis) (UniProt P08659); test: qHTS assay to identify small molecule inhibitors of firefly luciferase (AID 1224835); also: nearly all actives have a fitted effect of over 25% in size; also: potency is read from the fitted curve at half-maximal effect
Method in brief: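 Inhibition of purified Photinus luciferase is measured by luminescence. Substrate levels (D-luciferin, ATP) sit at their KM values. Each compound is tested in a concentration series.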

[3] = qHTS assay to identify small molecule antagonists of the constitutive androstane receptor (CAR) signaling pathway - cell viability counter screen (AID 1224837); also: series mostly up to about 92 µM; nearly all actives have a fitted effect of over 45% in size
Method in brief: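 Using CellTiter-Fluor, viability is scored in HepG2 cells stably carrying hCAR and a 2.2kb CYP2B6 reporter after 23 hr compound exposure across 15 concentrations, with CITCO present at 50 nM.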

[4] = target: Nuclear receptor subfamily 1 group I member 3 (Homo sapiens) (UniProt Q14994); test: qHTS assay to identify small molecule antagonists of the constitutive androstane receptor (CAR) signaling pathway (AID 1224838);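 also: HepG2 cells stably expressing hCAR with CYP2B6 luciferase reporter stimulated by CITCO; nearly all actives have a fitted effect of over 40% in size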
Method in brief: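 Reporter luminescence was quantified after 24 h exposure of hCAR/CYP2B6-2.2kb double-stable HepG2 cells to compounds at 15 concentrations in the presence of 50 nM CITCO final.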

[5] = qHTS assay to identify small molecule antagonists of the estrogen related receptor signaling pathway with the pleiotropic PPARgamma coactivator (PGC) from Tox21 10K library - cell viability counter screen (AID 1224840; active = well fitted cell-killing curve with a large enough effect in the repeat runs, not every such curve was filed as active; also: nearly all actives have a fitted effect of over 40% in size; also: potency is read from the fitted curve at half-maximal effect)
Method in brief: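 Here the PGC/ERR cells serve as a cytotoxicity control: they are exposed to compounds for 17.5 hours at 37 C, and live-cell signal is quantified using CellTiter-Fluor fluorescence.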

[6] = qHTS assay to identify small molecule agonists of the constitutive androstane receptor (CAR) signaling pathway - cell viability counter screen (AID 1224836); also: series mostly up to about 92 µM; nearly all actives have a fitted effect of over 45% in size
Method in brief: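 Counter screen multiplexed with the CAR reporter readout: HepG2 cells co-transfected with hCAR and the CYP2B6-2.2kb construct receive a 15-concentration compound series and 0.75 uM PK11195 (final), then CellTiter-Fluor fluorescence is read after 23 h.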

[7] = target: Thyrotropin receptor (Homo sapiens) (UniProt P16473); test: qHTS assay to identify small molecule agonists of the thyroid stimulating hormone receptor (TSHR) signaling pathway (AID 1224843; calls by dose curve; also: nearly all actives have a fitted effect of over 45% in size)
Method in brief: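 HEK293 cells stably bearing the thyrotropin receptor were plated at 800 cells/well and challenged with compound (30 min, RT). Accumulated cAMP was quantified via cAMP-d2 competing for cryptate-tagged antibody.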

[8] = qHTS assay to identify small molecule antagonists of the estrogen related receptor signaling pathway with the pleiotropic PPARgamma coactivator (PGC) from Tox21 10K library (AID 1224841; call rule not given here; also: series mostly up to about 92 µM; actives are mostly falling curves and most rising ones were filed inactive; nearly all actives have a fitted effect of over 50% in size)
Method in brief: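 Each well held 2,000 PGC/ERR cells, pre-incubated six hours (37 C, 5% CO2). Test substances in DMSO were added by pin tool and left for 18 h at 37 C before luciferase detection by One-Glo.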

[9] = qHTS assay to identify small molecule agonists of the estrogen related receptor signaling pathway with the pleiotropic PPARgamma coactivator (PGC) from Tox21 10K library (AID 1224842); also: nearly all actives have a fitted effect of over 15% in size; also: potency is read from the fitted curve at half-maximal effect
Method in brief: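 Luminescence from One-Glo (30 min, room temperature) measured after PGC/ERR cells had 18 h at 37 C with pinned compound (23 nL in DMSO). Cells had been seeded at 2,000 per well and pre-incubated 6 h.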

[10] = target: Nuclear receptor subfamily 1 group I member 3 (Homo sapiens) (UniProt Q14994); test: qHTS assay to identify small molecule agonists of the constitutive androstane receptor (CAR) signaling pathway (AID 1224839); also: nearly all actives have a fitted effect of over 15% in size; also: potency is read from the fitted curve at half-maximal effect; as to activation: series mostly up to about 92 µM
Method in brief: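 A 15-concentration quantitative screen uses HepG2 cells co-transfected stably with human CAR and CYP2B6-2.2kb reporter. Treatment lasts 24 h with 0.75 uM PK11195 final present; ONE-Glo luminescence is the signal.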
% is scaled to controls: 0 for no effect and ±100 for the full control effect.

Thyrotropin receptor (Homo sapiens), sequence (P16473 whole entry, looked up): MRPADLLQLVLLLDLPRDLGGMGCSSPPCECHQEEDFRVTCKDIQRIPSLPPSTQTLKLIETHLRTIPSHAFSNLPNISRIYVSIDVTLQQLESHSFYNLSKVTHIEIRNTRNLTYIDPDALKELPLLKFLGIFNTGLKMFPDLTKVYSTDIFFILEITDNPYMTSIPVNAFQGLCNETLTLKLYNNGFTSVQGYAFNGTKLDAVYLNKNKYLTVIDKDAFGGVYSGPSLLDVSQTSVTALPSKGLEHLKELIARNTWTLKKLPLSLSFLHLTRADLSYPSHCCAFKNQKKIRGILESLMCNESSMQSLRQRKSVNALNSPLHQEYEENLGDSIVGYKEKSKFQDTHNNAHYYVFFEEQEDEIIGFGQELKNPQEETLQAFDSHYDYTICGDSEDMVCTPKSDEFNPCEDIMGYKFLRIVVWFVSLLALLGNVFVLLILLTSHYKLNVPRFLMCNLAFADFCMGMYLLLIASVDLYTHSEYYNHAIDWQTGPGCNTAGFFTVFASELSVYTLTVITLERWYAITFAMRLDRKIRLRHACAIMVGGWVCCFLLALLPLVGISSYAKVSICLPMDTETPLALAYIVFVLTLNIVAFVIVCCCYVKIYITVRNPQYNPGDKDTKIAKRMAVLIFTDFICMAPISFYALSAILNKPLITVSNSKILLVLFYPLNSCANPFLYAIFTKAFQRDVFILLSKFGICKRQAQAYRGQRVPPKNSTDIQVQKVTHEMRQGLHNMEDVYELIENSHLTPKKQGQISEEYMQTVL
Luciferin 4-monooxygenase (Photinus pyralis), sequence (P08659 whole entry, looked up): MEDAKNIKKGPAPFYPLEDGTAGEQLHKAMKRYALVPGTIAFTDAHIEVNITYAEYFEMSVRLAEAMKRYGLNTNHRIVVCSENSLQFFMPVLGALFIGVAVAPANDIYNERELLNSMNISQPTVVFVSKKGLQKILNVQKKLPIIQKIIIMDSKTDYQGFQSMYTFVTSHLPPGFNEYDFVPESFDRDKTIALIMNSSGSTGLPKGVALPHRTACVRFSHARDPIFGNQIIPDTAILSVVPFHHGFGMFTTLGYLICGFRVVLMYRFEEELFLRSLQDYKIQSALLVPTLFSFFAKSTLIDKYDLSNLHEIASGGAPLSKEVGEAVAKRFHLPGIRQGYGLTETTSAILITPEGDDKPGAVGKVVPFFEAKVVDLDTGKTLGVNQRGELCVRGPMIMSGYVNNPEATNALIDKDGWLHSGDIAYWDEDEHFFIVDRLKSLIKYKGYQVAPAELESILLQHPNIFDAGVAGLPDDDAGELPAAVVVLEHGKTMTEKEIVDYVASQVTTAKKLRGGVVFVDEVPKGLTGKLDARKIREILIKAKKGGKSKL
Nuclear receptor subfamily 1 group I member 3 (Homo sapiens), sequence (Q14994 whole entry, looked up): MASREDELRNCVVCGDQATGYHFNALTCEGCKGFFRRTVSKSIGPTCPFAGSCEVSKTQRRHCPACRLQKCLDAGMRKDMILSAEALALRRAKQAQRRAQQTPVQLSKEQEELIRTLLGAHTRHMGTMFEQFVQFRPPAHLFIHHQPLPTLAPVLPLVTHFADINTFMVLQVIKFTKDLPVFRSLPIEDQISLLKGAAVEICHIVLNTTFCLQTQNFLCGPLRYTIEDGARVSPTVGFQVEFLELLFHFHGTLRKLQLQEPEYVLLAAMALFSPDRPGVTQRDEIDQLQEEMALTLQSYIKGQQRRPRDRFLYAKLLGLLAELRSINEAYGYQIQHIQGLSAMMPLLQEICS

CCOc1ccc(NS(=O)(=O)c2ccc(N)cc2)nn1
inactive: Potency [1] | Potency [2] | Potency [3]

CC(C)(C)C1CCCCC1=O (stereo not given)
inactive: Potency [1] | Potency [2] | Potency [3] | Potency [4] | Potency [5]

Nc1ccc2ccccc2c1S(=O)(=O)O
inactive: Potency [1] | Potency [6] | Potency [4] | Potency [7]
active: Potency [2] 32.4 µM

CC(C)C(=O)OCC(C)(C)C(O)C(C)C (stereo not given)
inactive: Potency [1] | Potency [2] | Potency [6] | Potency [5]

CCCCNc1ccc(C(=O)OCCN(CC)CC)cc1
inactive: Potency [1] | Potency [2] | Potency [3] | Potency [4] | Potency [8] | Potency [9] | Potency [7]

CC1(O)CSC(C)(O)CS1 (stereo not given)
inactive: Potency [1] | Potency [2] | Potency [6] | Potency [4] | Potency [5]

NC(=O)NS(=O)(=O)c1ccc(Cl)cc1
inactive: Potency [1] | Potency [2] | Potency [3] | Potency [4] | Potency [10] | Potency [5]

COC(=O)/C=C(/C)N
inactive: Potency [1] | Potency [2] | Potency [3] | Potency [4] | Potency [5] | Potency [8] | Potency [9] | Potency [7]

O=C1CCCCC1C1CCCCC1 (stereo not given)
inactive: Potency [1] | Potency [2] | Potency [3] | Potency [5] | Potency [7]

O=CCCc1ccccc1
inactive: Potency [1] | Potency [2] | Potency [6] | Potency [5]

CCc1cc(Cl)c(OC)c(C(=O)NC[C@@H]2CCCN2CC)c1O
inactive: Potency [1] | Potency [2] | Potency [3] | Potency [4] | Potency [10] | Potency [5] | Potency [8] | Potency [9]

CC/C=C\CCOC(=O)C(C)C
inactive: Potency [1] | Potency [2] | Potency [3] | Potency [5]

O=S(=O)(O)C(F)(F)F
inactive: Potency [1] | Potency [2] | Potency [6] | Potency [4] | Potency [10] | Potency [5] | Potency [8] | Potency [9]

CCOC(=O)c1ccccc1O
inactive: Potency [1] | Potency [2] | Potency [3] | Potency [5] | Potency [8] | Potency [9] | Potency [7]

c1ccc(CN(CC2=NCCN2)c2ccccc2)cc1
inactive: Potency [1] | Potency [2] | Potency [3] | Potency [4] | Potency [10] | Potency [5] | Potency [8] | Potency [9] | Potency [7]

CC(=O)Nc1ccc(C)c(Cl)c1
inactive: Potency [1] | Potency [2] | Potency [3] | Potency [4] | Potency [10] | Potency [7]

CCCC1CCC(=O)O1 (stereo not given)
inactive: Potency [1] | Potency [2] | Potency [3] | Potency [4] | Potency [10] | Potency [7]

CCCC(CCC)(C(=O)OCC)C(=O)OCC
inactive: Potency [1] | Potency [2] | Potency [6] | Potency [4] | Potency [10] | Potency [5] | Potency [7]

C=CC1CO1 (stereo not given)
inactive: Potency [1] | Potency [2] | Potency [3] | Potency [5] | Potency [7]

CCCCC(CC)COC(=O)COc1cc(Cl)c(Cl)cc1Cl (stereo not given)
inactive: Potency [1] | Potency [2] | Potency [6] | Potency [4] | Potency [10] | Potency [5]

N#CSCC(=O)O
inactive: Potency [1] | Potency [2] | Potency [3] | Potency [4] | Potency [5] | Potency [8] | Potency [9] | Potency [7]

Cc1c(N)cccc1N
inactive: Potency [1] | Potency [2] | Potency [3] | Potency [4] | Potency [10] | Potency [5] | Potency [7]

CCOC(=O)c1cc(=O)c2c(OCC(COc3cccc4oc(C(=O)OCC)cc(=O)c34)OC(=O)[C@@H](N)CCCCN)cccc2o1
inactive: Potency [1] | Potency [2] | Potency [3] | Potency [4] | Potency [10] | Potency [8] | Potency [9] | Potency [7]

CC1=C(CC(=O)O)c2cc(F)ccc2/C1=C\c1ccc(S(C)(=O)=O)cc1
inactive: Potency [1] | Potency [2] | Potency [3] | Potency [4] | Potency [10] | Potency [5] | Potency [8] | Potency [9]

O=c1oc2c(O)c(O)cc3c(=O)oc4c(O)c(O)cc1c4c23
active: Potency [2] 12 µM
inactive: viability change, negative = cytotoxic [1] -2.26% [at 19 µM] | viability change, negative = cytotoxic [6] -3.24% [at 19 µM] | activity, negative = inhibition [4] 7.54% [at 19 µM] | activation [10] -0.67% [at 19 µM] | viability change, negative = cytotoxic [5] -7.93% [at 19 µM]

OCCN1CCN(CCO)CC1
inactive: Potency [1] | Potency [2] | Potency [3] | Potency [4] | Potency [10]

CCOc1ccc(OCC)c(Cl)c1
inactive: Potency [1] | Potency [2] | Potency [6] | Potency [4] | Potency [5] | Potency [8] | Potency [9] | Potency [7]

Cc1onc(-c2ccccc2)c1C(=O)Cl
inactive: Potency [1] | Potency [2] | Potency [3] | Potency [4] | Potency [5]

CCOC(=O)[C@H](CCc1ccccc1)N[C@@H](C)C(=O)N1Cc2cc(OC)c(OC)cc2C[C@H]1C(=O)O
inactive: Potency [1] | Potency [2] | Potency [6] | Potency [3] | Potency [5] | Potency [7]

CC(C)=CCC[C@](C)(O)[C@@H]1CC=C(C)CC1
inactive: Potency [1] | Potency [2] | Potency [3] | Potency [4] | Potency [10] | Potency [5]

Cc1ccc(C)c(N)c1
inactive: Potency [1] | Potency [2] | Potency [6] | Potency [4] | Potency [5] | Potency [8] | Potency [9] | Potency [7]

Nc1ccc(Oc2ccc(N)c(N)c2)cc1
active: Potency [1] 27.3 µM | Potency [2] 7.96 µM | Potency [10] 2.43 µM | Potency [5] 48.6 µM | Potency [9] 9.69 µM
inactive: Potency [6] | Potency [4] | Potency [8]

CCCCCCCOC(=O)CCC
inactive: Potency [1] | Potency [6] | Potency [3] | Potency [4] | Potency [10] | Potency [5] | Potency [8] | Potency [9] | Potency [7]
